Most compounds without a hit are left out; they make up all but 2.3% or so of the library.
Gli-Sufu antag: antagonists of Gli-Sufu signaling; AID 588413; inhibition, % at 5 µM; hit rate 0.74% among 340,000; Sufu-KO-LIGHT fibroblasts, Gli luciferase reporter luminescence;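 active means inhibition above about 55%, limit read from the data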;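 further: 0% = DMSO-treated cells and 100% = wells with medium but no cells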
LMP1 NFkB inh: Epstein-Barr LMP1 NF-kappaB reporter inhibition; LMP1-induced NF-kappaB luciferase reporter cells, luminescence; inhibition, % at 12.5 µM; hit rate 0.69% among 350,000; in the data active means inhibition above about 41%;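 further: 0% = neutral control wells and 100% = reference inhibitor control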
Jurkat NFkB inh: lowers PMA/ionomycin-induced NF-kB signal in Jurkat cells. PMA/ionomycin-induced NF-kB luciferase reporter, luminescence. inhibition, % at 4 µM. hit rate 0.53% among 330,000. AID 435003; in the data active means inhibition above about 50%
Shn3 inh set2: Schnurri-3 reporter inhibition in Clone20 osteoblasts; Clone20 osteoblast Shn3 3'UTR firefly luciferase, 24 h; inhibition, % at 12.5 µM; hit rate 0.52% among 360,000;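 active means mean inhibition of at least 75% with every replicate also reaching 75%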;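 further: 0% = median of neutral control wells and 100% = pilot-screen positive control compound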
TRPM1 prom inh: inhibitors of MITF-driven TRPM1 promoter in melanoma cells; hit rate 0.83% among 330,000; SK-MEL-5 TRPM1 promoter luciferase, 24 h; inhibition, % at 12.5 µM;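 active means mean inhibition across replicates of 60% or more, whatever share of single replicates reaches that level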
697 NFkB inh: lowers PMA/ionomycin-induced NF-kB signal in 697 B cells. inhibition, % at 4 µM. AID 435022. hit rate 0.33% among 330,000. 697 B-cell NF-kB luciferase reporter, 16 h; in the data active means inhibition above about 35%
697 NFkB conf: lowers PMA/ionomycin-induced NF-kB signal in 697 B cells; shares compounds with 697 NFkB inh; 697 B-cell NF-kB luciferase, 16 h; inhibition, % at 4 µM; hit rate 35% among 2,000; AID 449746; in the data active means inhibition mostly above about 28%, no sharp cut-off; inactive means mostly below about 22%
* = called active by the depositor; i = inactive; ? = inconclusive; . = not tested or not shown.

SMILES	Gli-Sufu antag	LMP1 NFkB inh	Jurkat NFkB inh	Shn3 inh set2	TRPM1 prom inh	697 NFkB inh	697 NFkB conf
COc1cc(-c2noc(C)c2/C=C/c2ccc(C(=O)O)cc2)cc(OC)c1OC	-16.2	2.1	-20.2	-23.8	3.5	36.8*	25.9
COc1ccc(OC)c(CN2CCC(CO)(CCOc3ccccc3)CC2)c1	-0.8	-0.8	4.3	-16.9	-2.0	22.2	.
O=c1c2ccccc2ncn1-c1ccc(Cl)cc1[N+](=O)[O-]	-34.9	-3.7	-5.9	3.6	-8.8	5.7	.
COc1ccc(CN2CCC(C(=O)Nc3ccc(Oc4cccnc4)cc3)CC2)cc1	31.9	-0.9	22.7	30.0	6.3	9.2	.
O=C(NC1CC1)c1cc(OCC(F)(F)F)ccc1OCC(F)(F)F	20.1	4.1	-1.8	-0.8	3.8	21.2	.
O=C(NCCNC(=O)c1ccccc1)c1ccccc1	0.5	-12.3	-2.1	4.6	-9.2	-11.8	.
O=C(NCC1CCN(C(=O)c2ccc([N+](=O)[O-])cc2)CC1)C(=O)Nc1ccccc1	30.8	4.5	8.7	37.1	-2.4	17.6	.
Clc1ccc(/C=C/c2nc3ccccc3[nH]2)c(Cl)c1	-181.6	9.8	-146.1	-28.2	4.6	-487.7	i
Cc1cc(C(=O)Nc2ccc3nc(C)sc3c2)c2ccccc2n1	8.1	8.1	7.4	-6.0	10.8	5.8	.
CCCNc1nc(=S)n(-c2ccccc2)c(C)c1C(C)=O	9.8	-15.4	5.1	-14.7	-3.8	6.4	.
COc1cc2nc(N(CCCN(C)C)C(=O)c3ccc(S(=O)(=O)N4CCc5ccccc54)cc3)sc2cc1OC	36.0	-11.2	-3.8	-4.8	4.9	-6.3	.
CCn1c(=O)cc(SCC(=O)N2CCC(C)CC2)c2ccccc21	14.0	-3.9	11.3	-8.7	0.2	59.2*	44.6*
COc1ccccc1CNC(=O)COC(=O)/C=C/c1cccs1	-8.6	-17.9	9.2	14.9	-8.5	11.0	.
Cc1ccc(-c2csc(N/N=C/c3ccco3)n2)c(C)c1	-13.3	12.4	-88.6	-26.8	-41.9	-402.7	-20.4
Cc1nnc2ccc(-c3cccc(NS(=O)(=O)c4ccccc4[N+](=O)[O-])c3)nn12	14.3	17.0	-9.2	-3.6	-25.0	40.1*	27.5
NC(=O)c1cc(Cl)ccc1OCC(=O)Nc1ccc2c(c1)OCO2	-85.3	?	-136.9	-116.9	-56.4	-90.1	.
O=C1c2cccnc2-c2ncccc21	-0.6	-0.3	5.2	-19.9	-5.9	10.5	.
Cc1ccc2nc(NC(=O)c3cccs3)sc2c1	-118.6	3.8	-138.1	-13.5	6.7	-433.5	-454.5
O=C(Nc1ccc(C(=O)N2CCOCC2)cc1)c1cc(-c2cccnc2)nc2ccc(Cl)cc12	-9.8	0.9	20.1	-7.7	12.8	7.4	.
CCn1c(=O)cc(SCC(=O)N2CCN(C)CC2)c2ccccc21	26.1	0.1	-4.2	-23.7	13.4	41.9*	34.4*
COc1ccc(C(=O)Nc2ccc(OC)c([N+](=O)[O-])c2)cc1Br	11.8	2.5	6.9	-0.1	-13.0	39.2*	34.8*
O=C(CSc1nnc(NC(=O)c2ccccc2)s1)NCc1ccco1	-55.3	7.0	-20.2	-45.2	-5.0	-43.0	.
Cc1ccc(Cn2ncc(Cl)c(Cl)c2=O)cc1	9.7	-94.2	6.9	72.0	?	7.1	.
O=C1c2oc3ccccc3c(=O)c2C(c2cccc(F)c2)N1CCCO (stereo not drawn)	4.8	-41.4	-10.7	7.0	6.9	14.4	.
CCc1cc2c(=O)[nH]c(N3CCCC3)nc2s1	-15.1	5.1	-26.2	-5.7	-37.2	-17.0	.
CCOc1ccccc1/C=N/NC(=O)c1c(C)nc2ccc(Br)cn12	-3.3	-5.5	14.4	18.8	-7.6	1.1	.
Cc1cc2ccccn2c1C(=O)c1ccc(NN)c([N+](=O)[O-])c1	-0.6	1.7	19.4	9.2	32.4	45.4*	42.1*
COc1ccc(S(=O)(=O)Nc2cc3c(C(C)=O)c(C)oc3c3ccccc23)cc1	35.1	1.7	47.7	3.6	41.0	41.2*	31.9*
Cn1c(=O)[nH]c2ncccc21	7.0	0.9	-8.3	15.1	-6.1	15.2	.
